Shown is part of a subset that was picked to be rich in hits.
Shiga toxin inh: inhibitors of Shiga toxin in Vero cells | Vero cells, Shiga toxin protein synthesis inhibition reporter | 290,000 compounds, 9.2% hits | inhibition, % at 38.7 µM; in the data active means inhibition mostly above about 28%, no sharp cut-off; inactive means mostly below about 43%
AMA1 RON2 block: disrupts binding of P. falciparum AMA1 to RON2; AlphaScreen AMA1-biotinylated RON2 peptide binding; Potency, µM (top dose mostly 58.2 µM), actives largely listed as inhibitors; 360,000 compounds, 0.2% hits; AID 720542; active means well fitted inhibition curve with a large enough effect; inconclusive means small, poorly fitted or top-dose-only effect; inactive means no such curve, though single readings can be large or run the other way; further: nearly all actives have a fitted effect of over 45% in size
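AMA1 (3D7) with his tag at 25 nM final met compounds first, then biotinylated RON2 peptide at 25 nM; detection used donor plus acceptor beads, 10 µg/mL apiece, read by AlphaScreen after 30 min at room temperature.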
Cycloheximide cs: counter-screen hit for Shiga toxin inhibitors, cycloheximide | cell reporter, cycloheximide protein synthesis inhibition counterscreen | 300,000 compounds, 12% hits | max response, % | AID 2314; in the data active means max response mostly above about 13%, no sharp cut-off; inactive means mostly below about 14%; further: read at 38.3 µM for the half of the compounds with a filed dose
MARV entry inh: inhibitors of Marburg virus binding or cell entry; Potency, µM (titrated, usually from 37.8 µM), most hits filed as inhibitors; Marburg virus pseudotyped entry inhibition, cell reporter; 300,000 compounds, 1.8% hits; calls by dose curve; tested in HEK293 cells
Lassa entry inh: Lassa virus entry inhibition; 300,000 compounds, 1.2% hits; AID 540256; Lassa virus pseudotype entry inhibition, cell reporter; Potency, µM (highest dose often 37.9 µM), most hits filed as inhibitors; calls by dose curve; tested in HEK293 cells; further: nearly all actives have a fitted effect of over 50% in size
Hits are given with their value; 0 = inactive; ? = inconclusive; - = not tested or not shown.

SMILES	Shiga toxin inh	AMA1 RON2 block	Cycloheximide cs	MARV entry inh	Lassa entry inh
CCOc1ccc(S(=O)(=O)N(CC)CC(=O)NCc2ccncc2)cc1C	0	0	0	0	0
COc1ccc(-c2nc(NC(=O)C3=NN(c4cccc(C)c4)C(=O)CC3)sc2C)cc1	0	0	17	-	-
Cc1cc(C(=O)CSc2ncccn2)c(C)n1-c1cccc(F)c1	100	0	86	?	?
Cc1cc(Cl)ccc1OCCCC(=O)N1CCN(C(=O)c2ccco2)CC1	0	0	0	?	0
O=C(NC(=S)NNC(=O)c1cccs1)c1ccco1	0	0	29.1	0	0
Cc1ccc(NC(=O)c2cc3ccccc3oc2=O)cc1S(=O)(=O)N(C)C	0	0	0	?	?
COCCN1C(=O)NC(c2ccc(Br)cc2)C(C(C)=O)=C1C (stereo not given)	-	-	-	0	-
COc1ccccc1-c1cnc(C(O)c2ccc(C)cc2)[nH]1 (stereo not given)	-	0	-	-	-
CCOC(=O)c1c(NC(=O)c2cc(-c3ccc(Cl)s3)nc3ccccc23)sc(C(N)=O)c1C	0	0	0	0	0
O=C(NCc1ccccn1)Nc1ccccc1Cl	32	0	25	-	-
Cc1ccc2nc(SC(C)C(=O)N3CCCCC3)[nH]c2c1 (stereo not given)	0	0	34.6	0	?
Cc1ccc2c(c1)c1c(c(=O)n(-c3ccccc3C)c(=O)n1CC(=O)NCCC1=CCCCC1)n2C	-	-	-	-	0
C/C(N)=C(/C#N)C(=O)CSc1ccc2c(c1)OCCO2	98	0	48	?	?
Cc1cccc2[nH]c(-c3ccc(NC(=O)c4ccco4)cc3)nc12	126	0	32	?	?
O=C(NCCC1CCCCN1S(=O)(=O)c1ccccc1)C(=O)Nc1ccc(F)cc1F (stereo not given)	-	0	-	0	?
COc1ccc(N(C(=O)c2ccccc2C)S(=O)(=O)c2ccc3c(c2)n(C)c(=O)n3C)cc1	-	-	-	?	0
O=C(OCCN1CCOCC1)c1ccc(OCCN2CCOCC2)cc1	0	0	0	?	0
COc1ccc(NC(=O)CCNC(=O)c2ccco2)cc1Cl	0	0	0	0	0
CCc1c(C)nc(SCC(=O)NNC(=O)c2ccco2)[nH]c1=O	39	0	30	-	-
CCC(C)c1ccc(NC(=S)NC(C)C2CCCO2)cc1 (stereo not given)	38	0	10	-	-
N#CCCn1cc(C(=O)CN2C(=O)NC3(CCCCCC3)C2=O)c2ccccc21	-	0	-	?	0
O=C(Nc1cccc(O)c1)c1ccc([N+](=O)[O-])cc1Cl	60.9	0	31.7	-	-
CCOc1ccc(NC(=O)c2ccccc2OCC(=O)c2ccccc2)cc1	0	0	48	?	0
COc1ccc(OC)c(CCNC(=O)CN2C(=O)COc3ccc(S(=O)(=O)N4CCC(C)CC4)cc32)c1	-	-	-	0	0
C=CCNc1ncnc2c1cnn2-c1ccc(Cl)cc1	52	0	33	?	0
SMILES	Shiga toxin inh	AMA1 RON2 block	Cycloheximide cs	MARV entry inh	Lassa entry inh
CCOC(=O)c1ccc(NS(=O)(=O)N2CCCCCC2)cc1	74	0	32	0	?
O=C1C=CN(C2OC(CO)C(O)C2O)C(=O)C1 (stereo not given)	-	0	-	-	-
COc1cccc(NC(=O)CSc2nc(=O)n(CCN(C)C)c3c2CCCC3)c1	-	0	-	0	0
COc1ccc(C(=O)c2cn(Cc3cccc(C)c3)c3cc4c(cc3c2=O)OCCO4)cc1OC	-	-	-	?	0
CC(C)=CCc1c(O)ccc2c1OC(c1ccc(O)c(O)c1)CC2=O (stereo not given)	0	0	14	-	-
CC1CCN(c2ccc3c(c2)S(=O)(=O)c2cccc(C(=O)NC4CC4)c2C3=O)CC1	-	0	-	-	-
Cc1cc(NC(=O)OC2CCCCC2)ccc1[N+](=O)[O-]	122.7	0	54.6	10µM	?
Cc1cc(C(=O)C(=O)O)c(C)n1-c1ccc(Cl)cc1	0	0	0	0	0
CC(=O)N1CCc2c(sc3c2c(=O)n(-c2cc(Cl)ccc2C)c(=O)n3C)C1	-	-	-	0	-
Cc1c(NC(=O)c2cc3ccccc3o2)cccc1-n1cnnn1	-	0	-	-	-
CC1CCCN(c2ccc([N+](=O)[O-])s2)C1 (stereo not given)	0	0	16.0	-	-
Cc1ccc(CNC(=O)CCc2nnc3n(C)c(=O)c4sccc4n23)cc1	-	-	-	0	0
CCN1C(=O)C(=O)N(CC(=O)Nc2ccccc2Oc2ccccc2)C1=O	0	0	0	0	0
O=C1NC(=S)N(c2ccccc2)C(=O)/C1=C/c1ccco1	-	8.9µM	0	?	0
O=C(NC(Cc1ccccc1)C(=O)N1CCN(c2ccccc2O)CC1)c1ccccc1 (stereo not given)	-	0	-	?	?
O=C(Nc1ccccc1)C1CC(=O)N(Cc2ccccc2)C1 (stereo not given)	0	0	0	0	0
O=S(=O)(Nc1ccc(Br)cc1)c1cccc(NS(=O)(=O)c2cccs2)c1	-	0	-	-	-
Cc1cc(NC(=O)c2cccs2)ncc1NC(=O)C(C)C	39	0	38	0	?

Source: PubChem
